Here are results for 34 molecules from ChEMBL document CHEMBL1961873, “Compounds: GSK PKIS; Assays: Nanosyn kinase panel” (2012).

Chain of Platelet-derived growth factor receptor alpha (Homo sapiens), P16234 [V561D] (P16234 whole entry V561D): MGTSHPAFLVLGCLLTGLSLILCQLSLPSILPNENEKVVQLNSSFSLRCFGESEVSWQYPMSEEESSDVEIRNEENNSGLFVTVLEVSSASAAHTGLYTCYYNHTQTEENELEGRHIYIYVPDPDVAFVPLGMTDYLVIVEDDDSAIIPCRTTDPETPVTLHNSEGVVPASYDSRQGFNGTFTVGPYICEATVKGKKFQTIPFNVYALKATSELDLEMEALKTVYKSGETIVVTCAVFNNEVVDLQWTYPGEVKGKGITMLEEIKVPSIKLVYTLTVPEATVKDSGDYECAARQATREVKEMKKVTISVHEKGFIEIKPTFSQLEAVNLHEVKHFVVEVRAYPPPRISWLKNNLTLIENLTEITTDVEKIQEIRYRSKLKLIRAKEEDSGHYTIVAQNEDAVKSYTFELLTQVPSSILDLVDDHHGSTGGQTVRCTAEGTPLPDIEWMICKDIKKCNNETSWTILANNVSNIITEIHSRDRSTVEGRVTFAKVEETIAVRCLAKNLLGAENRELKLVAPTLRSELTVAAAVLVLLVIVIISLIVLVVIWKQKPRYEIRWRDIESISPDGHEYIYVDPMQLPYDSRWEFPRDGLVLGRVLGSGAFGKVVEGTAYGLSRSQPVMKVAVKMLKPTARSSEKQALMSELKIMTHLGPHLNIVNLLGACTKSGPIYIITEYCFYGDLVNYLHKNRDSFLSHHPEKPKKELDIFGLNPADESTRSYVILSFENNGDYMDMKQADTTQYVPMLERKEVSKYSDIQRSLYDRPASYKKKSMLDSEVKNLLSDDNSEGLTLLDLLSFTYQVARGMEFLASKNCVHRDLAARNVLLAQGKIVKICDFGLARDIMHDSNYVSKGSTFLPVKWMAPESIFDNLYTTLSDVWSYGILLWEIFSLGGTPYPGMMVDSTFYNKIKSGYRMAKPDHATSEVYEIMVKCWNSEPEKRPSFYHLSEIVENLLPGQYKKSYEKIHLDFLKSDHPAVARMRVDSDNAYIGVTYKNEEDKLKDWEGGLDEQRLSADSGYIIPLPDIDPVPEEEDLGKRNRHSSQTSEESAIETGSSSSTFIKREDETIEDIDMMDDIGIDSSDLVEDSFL

The first assay has as its system Platelet-derived growth factor receptor alpha (Homo sapiens), P16234 [V561D]. To be noted: at 0.1 µM.
With `O=C1NC(=O)C(c2cccc(Cl)c2)=C1Nc1ccc(Cl)c(C(=O)O)c1`, the inhibition amounted to 2.77%.

In the case of `CCc1cccc(CC)c1/C=C/c1cncc(C(=O)NC)c1`, the inhibition was -0.14%.

For `C/C(Nc1ccc(S(N)(=O)=O)cc1)=C1/C(=O)Nc2ccccc21`, the inhibition was found to be 25%.

On to `Cc1ccc(C(=O)NC2CCC2)cc1-c1ccc(C(=O)NCC2CC2)cc1`, for which the inhibition is 2.49%.

With `O=C(Nc1n[nH]c2cc(-c3ccccc3)ccc12)C1CC1`, the inhibition was found to be 4.85%.

Turning to `NS(=O)(=O)c1ccc(N/N=C2\C(=O)Nc3ccc(-c4cnco4)cc32)cc1`, the inhibition stood at 8.44%.

With `COc1cc(C)c(N(C)C(=O)CN(C)C)cc1Nc1nc(Nc2cccc(F)c2C(N)=O)c2cc[nH]c2n1`, the inhibition was -2.16%.

With `CN1CCN(CCCNc2nc3ccc(Oc4ccc(NC(=O)Nc5cc(C(F)(F)F)ccc5F)cc4)cc3[nH]2)CC1`, the inhibition turned out to be 36%.

With `Fc1ccc(-c2ncn(C3CCNCC3)c2-c2ccnc(Oc3ccc(F)c(F)c3)n2)cc1`, the inhibition came to 2.26%.

Take `Cc1ccc(C(=O)NC(C)C)cc1-c1ccc(C(=O)NCC2CC2)cc1`: the inhibition is 1.87%.

In the case of `N#Cc1ccc(Oc2nccc(-c3c(-c4ccc(F)cc4)ncn3C3CCNCC3)n2)cc1`, the inhibition was found to be 3.7%.

As to `NC(=O)Cc1ccccc1Oc1nccc(-c2c(-c3ccc(F)cc3)ncn2C2CCNCC2)n1`, the inhibition was -0.19%.

On to `c1ccc(Oc2ccc(Nc3ncc(-c4ccccc4)o3)cc2)cc1`, for which the inhibition came out at 7.31%.

`Fc1ccc(-c2ncn(C3CCNCC3)c2-c2ccnc(Oc3ccc4c(c3)OCO4)n2)cc1`: the inhibition stood at 5.05%.

With `COc1ccc(C2=C(N3CCc4ccccc43)C(=O)NC2=O)cc1`, the inhibition came to 5.61%.

`C#Cc1cccc(Nc2ncnc3ccc(OCCCCNCCS(C)(=O)=O)cc23)c1`: the inhibition turned out to be 5.37%.

As for `c1ccc(-c2n[nH]cc2-c2ccnc(-c3ccc(OCCN4CCOCC4)cc3)c2)nc1`, the inhibition was 11.7%.

In the case of `Cc1ccc(NC(=O)c2ccoc2)cc1-c1ccc(C(=O)NCC2CC2)cc1`, the inhibition is 0.35%.

In the case of `CCS(=O)(=O)c1ccc(OC)c(Nc2ncc(-c3cccc(-c4ccccc4F)c3)o2)c1`, the inhibition was 18.5%.

As for `Clc1ccc(CNc2nccc(-c3cnn4ncccc34)n2)cc1`, the inhibition came out at 1.98%.

For the molecule `COc1ccc2cc(-c3c(-c4ccncc4)nc(-c4ccc(S(C)(=O)=O)cc4C)n3C)ccc2c1`, the inhibition is 8.36%.

Regarding `CNC(=O)c1cncc(/C=C/c2c(C)cccc2C)c1`, the inhibition was 21.3%.

Consider `CS(=O)(=O)CCNCc1cc(-c2cc3c(Nc4ccc(OCc5cccc(F)c5)c(Cl)c4)ncnc3s2)cs1`, for which the inhibition worked out at 4.52%.

As to `CCS(=O)(=O)c1ccc(OC)c(Nc2ncc(-c3ccccc3Cl)o2)c1`, the inhibition was 2.97%.

On to `Fc1ccc(-c2ncn(CCCN3CCOCC3)c2-c2ccncc2)cc1`, for which the inhibition was -0.24%.

Regarding `COc1cccc(/C=N/Nc2ncnc3c2cnn3-c2cccc(OC)c2)c1`, the inhibition was determined as 2.65%.

`CN(C)CCOc1ccc(-c2cc(-c3ccc4c(c3)CCC4=NO)c(-c3ccncc3)o2)cc1`: the inhibition was 0.77%.

Turning to `NS(=O)(=O)c1ccc(Nc2cc(-c3ccc(O)c(F)c3)n[nH]2)cc1`, the inhibition amounted to 33.2%.

Consider `NC(=O)c1cc(-c2ccc(F)cc2)cc(-c2ccncc2)c1N`, for which the inhibition was 3.94%.

As for `COc1cc2ncn(-c3cc(OCCc4ccccc4)c(C(N)=O)s3)c2cc1OC`, the inhibition was found to be 5.35%.

As for `O=C(Nc1n[nH]c2cc(-c3cc(F)ccc3F)ccc12)C1CC1`, the inhibition is 3.2%.

Take `COc1ccc2ncn(-c3cc(O[C@H](C)c4ccccc4Cl)c(C(N)=O)s3)c2c1`: the inhibition came to 4.37%.

In the case of `CN(C)CCCNc1nccc(-c2c(-c3ccc(F)cc3)nn3cc(C(F)(F)F)ccc23)n1`, the inhibition came to 0.27%.

Take `O=C(Nc1n[nH]c2nc(-c3ccco3)ccc12)C1CC1`: the inhibition was 3.66%.

For a further assay the test system is unchanged. Conditions: at 1 µM.
With `O=C1NC(=O)C(c2cccc(Cl)c2)=C1Nc1ccc(Cl)c(C(=O)O)c1`, the inhibition was determined as 0.49%.

For the molecule `CCc1cccc(CC)c1/C=C/c1cncc(C(=O)NC)c1`, the inhibition is 3.75%.

On to `C/C(Nc1ccc(S(N)(=O)=O)cc1)=C1/C(=O)Nc2ccccc21`, for which the inhibition stood at 62%.

`Cc1ccc(C(=O)NC2CCC2)cc1-c1ccc(C(=O)NCC2CC2)cc1`: the inhibition stood at 5.32%.

Consider `O=C(Nc1n[nH]c2cc(-c3ccccc3)ccc12)C1CC1`, for which the inhibition is 19.4%.

Regarding `NS(=O)(=O)c1ccc(N/N=C2\C(=O)Nc3ccc(-c4cnco4)cc32)cc1`, the inhibition was 46.8%.

For `COc1cc(C)c(N(C)C(=O)CN(C)C)cc1Nc1nc(Nc2cccc(F)c2C(N)=O)c2cc[nH]c2n1`, the inhibition was determined as 2.56%.

Consider `CN1CCN(CCCNc2nc3ccc(Oc4ccc(NC(=O)Nc5cc(C(F)(F)F)ccc5F)cc4)cc3[nH]2)CC1`, for which the inhibition turned out to be 80.7%.

Turning to `Fc1ccc(-c2ncn(C3CCNCC3)c2-c2ccnc(Oc3ccc(F)c(F)c3)n2)cc1`, the inhibition came out at 5.74%.

Take `Cc1ccc(C(=O)NC(C)C)cc1-c1ccc(C(=O)NCC2CC2)cc1`: the inhibition came to 2.98%.

As to `N#Cc1ccc(Oc2nccc(-c3c(-c4ccc(F)cc4)ncn3C3CCNCC3)n2)cc1`, the inhibition was found to be 3.69%.

On to `NC(=O)Cc1ccccc1Oc1nccc(-c2c(-c3ccc(F)cc3)ncn2C2CCNCC2)n1`, for which the inhibition was 4.04%.

Consider `c1ccc(Oc2ccc(Nc3ncc(-c4ccccc4)o3)cc2)cc1`, for which the inhibition worked out at 19.6%.

`Fc1ccc(-c2ncn(C3CCNCC3)c2-c2ccnc(Oc3ccc4c(c3)OCO4)n2)cc1`: the inhibition turned out to be 5.41%.

With `COc1ccc(C2=C(N3CCc4ccccc43)C(=O)NC2=O)cc1`, the inhibition was 6.87%.

Turning to `C#Cc1cccc(Nc2ncnc3ccc(OCCCCNCCS(C)(=O)=O)cc23)c1`, the inhibition came out at 10.6%.

In the case of `c1ccc(-c2n[nH]cc2-c2ccnc(-c3ccc(OCCN4CCOCC4)cc3)c2)nc1`, the inhibition is 55.5%.

`Cc1ccc(NC(=O)c2ccoc2)cc1-c1ccc(C(=O)NCC2CC2)cc1`: the inhibition is 1%.

In the case of `CCS(=O)(=O)c1ccc(OC)c(Nc2ncc(-c3cccc(-c4ccccc4F)c3)o2)c1`, the inhibition came out at 60.4%.

Regarding `Clc1ccc(CNc2nccc(-c3cnn4ncccc34)n2)cc1`, the inhibition is 7.98%.

On to `COc1ccc2cc(-c3c(-c4ccncc4)nc(-c4ccc(S(C)(=O)=O)cc4C)n3C)ccc2c1`, for which the inhibition was 15.3%.

Turning to `CNC(=O)c1cncc(/C=C/c2c(C)cccc2C)c1`, the inhibition stood at 48%.

As to `CS(=O)(=O)CCNCc1cc(-c2cc3c(Nc4ccc(OCc5cccc(F)c5)c(Cl)c4)ncnc3s2)cs1`, the inhibition came to 5.56%.

With `CCS(=O)(=O)c1ccc(OC)c(Nc2ncc(-c3ccccc3Cl)o2)c1`, the inhibition came out at 15.1%.

In the case of `Fc1ccc(-c2ncn(CCCN3CCOCC3)c2-c2ccncc2)cc1`, the inhibition worked out at 3.42%.

Turning to `COc1cccc(/C=N/Nc2ncnc3c2cnn3-c2cccc(OC)c2)c1`, the inhibition came out at 7.82%.

Take `CN(C)CCOc1ccc(-c2cc(-c3ccc4c(c3)CCC4=NO)c(-c3ccncc3)o2)cc1`: the inhibition was 4.25%.

As for `NS(=O)(=O)c1ccc(Nc2cc(-c3ccc(O)c(F)c3)n[nH]2)cc1`, the inhibition was found to be 68.3%.

For `NC(=O)c1cc(-c2ccc(F)cc2)cc(-c2ccncc2)c1N`, the inhibition turned out to be 4.61%.

Take `COc1cc2ncn(-c3cc(OCCc4ccccc4)c(C(N)=O)s3)c2cc1OC`: the inhibition was determined as 39.8%.

In the case of `O=C(Nc1n[nH]c2cc(-c3cc(F)ccc3F)ccc12)C1CC1`, the inhibition turned out to be 13.2%.

With `COc1ccc2ncn(-c3cc(O[C@H](C)c4ccccc4Cl)c(C(N)=O)s3)c2c1`, the inhibition was found to be 16.6%.

`CN(C)CCCNc1nccc(-c2c(-c3ccc(F)cc3)nn3cc(C(F)(F)F)ccc23)n1`: the inhibition came to 5.89%.

In the case of `O=C(Nc1n[nH]c2nc(-c3ccco3)ccc12)C1CC1`, the inhibition is 7.73%.

Broadly, the inhibition is the relative decrease from the control value, in per cent.
